Some test systems named below: T-47D breast; BT-549 breast; MDA-MB-435 melanoma; SW-620 colon; MCF7 breast; HCT-116 colon; HCC-2998 colon; KM12 colon.
Test in all cases: NCI-60 one-dose screen, 48 h (100 = growth as untreated, 0 = no growth, -100 = all killed)
Common to all, as to conditions: 10 µM unless noted

This is part of a sample that, as a whole, favours compounds with a hit. Of some 83,000 tested, about 20% had one in any assay.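 Note: values are percent growth. 100 is the growth of untreated cells, values between 100 and 0 indicate rising inhibition; between -100 and 0 indicates cell death.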 A number with no mark means an inactive call. Calls of active or inactive are those of the source. Rule for the calls: active = growth percent below 10; inactive = the rest.

In the case of `COc1ccc(Nc2cc(C)nc(N3CCN(c4ccnc5cc(Cl)ccc45)CC3)n2)cc1`, the growth in the experiment on T-47D breast was 7.42% (active); in the experiment on BT-549 breast, 51.2%; with MDA-MB-435 melanoma, 2.27% (active); with SW-620 colon, 25.4%; in the experiment on MCF7 breast, 9.32% (active); with HCT-116 colon, 0.65% (active). For the same molecule, the growth in the experiment on HCC-2998 colon was 41.2%; with KM12 colon, 23.1%.
As for `C=CC(=O)Nc1cccc(-c2nc(SC)nc(Nc3cccc(OC)c3)c2C#N)c1`, the growth in the experiment on T-47D breast is 38.5%; in the experiment with BT-549 breast, 45.4%; with MDA-MB-435 melanoma, 43.4%; in the experiment on SW-620 colon, 89.1%; in the experiment with MCF7 breast, 52.2%; with HCT-116 colon, 54.4%. The growth in the experiment with HCC-2998 colon is 82.3%; in the experiment on KM12 colon it was 87.9%.
As for `O=[N+]([O-])c1ccc2c(c1)Cc1cc(F)ccc1-2`, the growth with T-47D breast was 94.4%; in the experiment with BT-549 breast, 105%; in the experiment with MDA-MB-435 melanoma, 96.9%; in the experiment on SW-620 colon it was 96.3%; in the experiment on MCF7 breast it was 84.4%; in the experiment with HCT-116 colon it was 102%. Moreover, the growth in the experiment on HCC-2998 colon is 102%; in the experiment with KM12 colon, 109%.
As to `CC(=O)Nc1ccc(S(=O)(=O)Nc2cccc(-c3nc(-c4ccc(NC(=O)c5cccnc5)cc4Cl)no3)c2)cc1`, the growth in the experiment on T-47D breast is 14%; with BT-549 breast it was 33.3%; with MDA-MB-435 melanoma it was 6.69% (active); in the experiment on SW-620 colon, 29.5%; in the experiment with MCF7 breast, 17.1%; in the experiment with HCT-116 colon, 30.4%. The growth in the experiment with HCC-2998 colon is 69.1%; in the experiment with KM12 colon it was 28.7%.
Take `COc1ccc(C2C(C#N)=C(N)Oc3n[nH]c(-c4cccs4)c32)cc1I` (configuration not stated): the growth in the experiment on T-47D breast is 94.4%; in the experiment with BT-549 breast it was 92.1%; in the experiment on MDA-MB-435 melanoma, 66.7%; in the experiment on SW-620 colon it was 83.8%; in the experiment with MCF7 breast, 69.4%; with HCT-116 colon it was 91.9%. Further, the growth is 95.9% in the experiment with HCC-2998 colon and 86.2% in the experiment on KM12 colon.
Regarding `COc1ccc(Nc2nc(SC)nc(-c3cccc([N+](=O)[O-])c3)c2C#N)cc1`, the growth was 70.1% with T-47D breast; 86.9% in the experiment on BT-549 breast; 66.5% with MDA-MB-435 melanoma; 57.9% in the experiment on SW-620 colon; 66.7% in the experiment on MCF7 breast; 15.8% with HCT-116 colon. Besides, the growth is 94.3% in the experiment with HCC-2998 colon and 97.7% in the experiment with KM12 colon.
Regarding `CCOc1cc2ncc(C#N)c(Nc3ccc(F)c(Cl)c3)c2cc1NC(=O)CC1CCSS1` (configuration not stated), the growth with T-47D breast is -48.4% (active); with BT-549 breast, -25.3% (active); in the experiment on MDA-MB-435 melanoma, -92.1% (active); in the experiment on SW-620 colon, -49% (active); in the experiment on MCF7 breast it was -34.7% (active); with HCT-116 colon it was -61.7% (active). Also, the growth was -74% (active) in the experiment with HCC-2998 colon and -77.6% (active) in the experiment on KM12 colon.
In the case of `CCCCN(CCCC)CCCn1c(-c2ccccc2)ccc1-c1ccccc1`, the growth in the experiment on T-47D breast was 67.4%; in the experiment with BT-549 breast, 74.1%; in the experiment on MDA-MB-435 melanoma it was 85.7%; in the experiment with SW-620 colon, 65.1%; in the experiment with MCF7 breast it was 58.4%; in the experiment on HCT-116 colon it was 34.1%. For the same molecule, the growth in the experiment on HCC-2998 colon was 59.9%; in the experiment with KM12 colon it was 61.7%.
For the molecule `COc1ccc(/C=C/C(=O)c2cc(O)ccc2O)cc1`, the growth in the experiment with T-47D breast was 89.8%; with BT-549 breast, 90.4%; with MDA-MB-435 melanoma it was 75.8%; in the experiment with SW-620 colon, 100%; in the experiment on MCF7 breast, 94%; in the experiment with HCT-116 colon, 97.4%. For the same molecule, the growth was 106% in the experiment with HCC-2998 colon and 84.1% with KM12 colon.
Take `Oc1cccc2ccc(N/N=C/c3cc(CN4CCOCC4)c(O)c4ncccc34)nc12`: the growth was 26.9% in the experiment with T-47D breast; 18.4% with BT-549 breast; 23.8% in the experiment with MDA-MB-435 melanoma; 26.2% in the experiment on SW-620 colon; 18.6% in the experiment with MCF7 breast; 23.5% in the experiment with HCT-116 colon. In addition, the growth is 26.6% with HCC-2998 colon and 13.7% with KM12 colon.
As to `COc1cc(C(=O)Oc2ccccc2OC(=O)c2cc(OC)c(OC)c(OC)c2)cc(OC)c1OC`, the growth is 102% with T-47D breast; 94% in the experiment with BT-549 breast; 103% in the experiment on MDA-MB-435 melanoma; 109% in the experiment on SW-620 colon; 97.2% with MCF7 breast; 104% in the experiment on HCT-116 colon. Besides, the figures for the growth in the experiment with HCC-2998 colon and in the experiment with KM12 colon were 101% and 90.8%, respectively.
As to `O=C(COc1ccc(/C=C2\CSc3ccccc3C2=O)cc1)Nc1nccs1`, the growth with T-47D breast is 90%; with BT-549 breast, 112%; with MDA-MB-435 melanoma, 65.4%; in the experiment with SW-620 colon, 17.3%; with MCF7 breast, 6.72% (active); with HCT-116 colon, 48.2%. Moreover, the results for the growth in the experiment on HCC-2998 colon and in the experiment on KM12 colon were 103% and 13.8%, respectively.
Regarding `Cc1cc(N2CCN(c3ccnc4cc(Cl)ccc34)CC2)nc(N2CCOCC2)n1`, the growth with T-47D breast was 46.9%; in the experiment on BT-549 breast it was 86%; with MDA-MB-435 melanoma it was 88.7%; with SW-620 colon, 101%; with MCF7 breast, 75.1%; with HCT-116 colon, 70.3%. In addition, the growth was 89% with HCC-2998 colon and 85.6% with KM12 colon.
Regarding `C#Cc1cccc(NC(=O)c2ccccc2NC(=O)CCl)c1`, the growth in the experiment with T-47D breast was 77.7% [8.25 µM]; in the experiment on BT-549 breast, 61.6% [8.25 µM]; in the experiment with MDA-MB-435 melanoma it was 89.9% [8.25 µM]; in the experiment with SW-620 colon it was 79.5% [8.25 µM]; with MCF7 breast, 67.9% [8.25 µM]; in the experiment with HCT-116 colon, 49.4% [8.25 µM]. Moreover, the growth is 99.2% [8.25 µM] with HCC-2998 colon and 99.7% [8.25 µM] with KM12 colon.

The values are drawn from PubChem BioAssay (NCI).
